# Assay results: the supplement of paper PMC6555819
# Legend:
# Assay in all cases: PBM binding z-score (relative to random genomic background probes); higher = stronger binding; sequences stand for … in GC…GCGATTGACAGCGTAGAATGAAGG
# [1] = test system: FXR:RXRa (NR concentration 270 nM, RXRa partner concentration 90 nM)
# Summary of the method: (§1)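 Ligand-free nuclear receptor dimers were applied to custom Agilent 4×180K protein-binding microarrays whose double-stranded probes carried direct-repeat seeds, single-nucleotide variants, half-site ablations and random human genomic background sequences in 34-nt variable regions. Incubation lasted 1 h. Binding z-scores were computed against the random background probes from regression-normalized fluorescence.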
# [2] = test system: LXRa:RXRa (NR concentration 270 nM, RXRa partner concentration 90 nM)
# Summary of the method: as §1
# [3] = test system: LXRa homodimer (NR concentration 270 nM)
# Summary of the method: as §1
# [4] = test system: LXRb:RXRa (NR concentration 270 nM, RXRa partner concentration 90 nM)
# Summary of the method: as §1
# [5] = test system: LXRb homodimer (NR concentration 270 nM)
# Summary of the method: as §1
# [6] = test system: PPARa:RXRa (NR concentration 270 nM, RXRa partner concentration 90 nM)
# Summary of the method: as §1
# [7] = test system: PPARg:RXRa (NR concentration 180 nM, RXRa partner concentration 90 nM)
# Summary of the method: as §1
# [8] = test system: PPARg:RXRa 270nM:90nM, anti-RXR (NR concentration 270 nM, RXRa partner concentration 90 nM)
# Summary of the method: as §1
# [9] = test system: PPARg:RXRa 30nM:10nM, anti-RXR (NR concentration 30 nM, RXRa partner concentration 10 nM)
# Summary of the method: as §1
# [10] = test system: PPARg:RXRa 90nM:30nM, anti-RXR (NR concentration 90 nM, RXRa partner concentration 30 nM)
# Summary of the method: as §1
sequence,measurement,setting,value
ACTAGATGGTCAGCTGAGGTCACACACAATTCGG,PBM binding z-score,[1],4.73
same,PBM binding z-score,[2],3.89
same,PBM binding z-score,[3],2.33
same,PBM binding z-score,[4],3.48
same,PBM binding z-score,[5],0.584
same,PBM binding z-score,[6],3.6
same,PBM binding z-score,[7],1.95
same,PBM binding z-score,[8],2.13
same,PBM binding z-score,[9],0.736
same,PBM binding z-score,[10],1.61
ATCTCCAGGTAAAGTTCAGTGAAAGATCGATAGA,PBM binding z-score,[1],1.54
same,PBM binding z-score,[2],2.1
same,PBM binding z-score,[3],1.98
same,PBM binding z-score,[4],1.55
same,PBM binding z-score,[5],1.25
same,PBM binding z-score,[6],2.02
same,PBM binding z-score,[7],1.2
same,PBM binding z-score,[8],2.62
same,PBM binding z-score,[9],1
same,PBM binding z-score,[10],1.91
TCTTGTAGAGCAGCAGGTTAAGAAAGCTGGCCAA,PBM binding z-score,[1],-0.000312
same,PBM binding z-score,[2],-0.0132
same,PBM binding z-score,[3],-1.04
same,PBM binding z-score,[4],-0.257
same,PBM binding z-score,[5],-1.45
same,PBM binding z-score,[6],0.529
same,PBM binding z-score,[7],-0.553
same,PBM binding z-score,[8],1.04
same,PBM binding z-score,[9],1.29
same,PBM binding z-score,[10],1.01
CAACCTAGGTCACAGAGGTCAAAGTCCGTGCGTA,PBM binding z-score,[1],7.56
same,PBM binding z-score,[2],6.89
same,PBM binding z-score,[3],7.7
same,PBM binding z-score,[4],6.74
same,PBM binding z-score,[5],2.06
same,PBM binding z-score,[6],6.1
same,PBM binding z-score,[7],7.27
same,PBM binding z-score,[8],6.89
same,PBM binding z-score,[9],3.63
same,PBM binding z-score,[10],6.19
TCGAGTAGGTGAGGGGCATTCAGAATGGCGTCGA,PBM binding z-score,[1],0.283
same,PBM binding z-score,[2],-0.0871
same,PBM binding z-score,[3],-0.49
same,PBM binding z-score,[4],1.21
same,PBM binding z-score,[5],0.881
same,PBM binding z-score,[6],1.47
same,PBM binding z-score,[7],1.99
same,PBM binding z-score,[8],3.31
same,PBM binding z-score,[9],1.98
same,PBM binding z-score,[10],2.63
CCTGATAGGTCATGGTCAGCTAATCTACAGTATG,PBM binding z-score,[1],5.33
same,PBM binding z-score,[2],4.19
same,PBM binding z-score,[3],0.689
same,PBM binding z-score,[4],3.39
same,PBM binding z-score,[5],0.182
same,PBM binding z-score,[6],4.96
same,PBM binding z-score,[7],3.65
same,PBM binding z-score,[8],3.99
same,PBM binding z-score,[9],1.25
same,PBM binding z-score,[10],2.81
CCTCGGAGGACAACACGAGGTCAGAGCTGCCAGA,PBM binding z-score,[1],1.62
same,PBM binding z-score,[2],2.84
same,PBM binding z-score,[3],2.76
same,PBM binding z-score,[4],1.58
same,PBM binding z-score,[5],-0.589
same,PBM binding z-score,[6],2.22
same,PBM binding z-score,[7],0.596
same,PBM binding z-score,[8],0.153
same,PBM binding z-score,[9],-0.655
same,PBM binding z-score,[10],-0.293
TAGCCTAGGTCATGGGGGCCAGTATAGTGTCGGC,PBM binding z-score,[1],4.96
same,PBM binding z-score,[2],4
same,PBM binding z-score,[3],0.742
same,PBM binding z-score,[4],4.86
same,PBM binding z-score,[5],5.38
same,PBM binding z-score,[6],4.64
same,PBM binding z-score,[7],4.04
same,PBM binding z-score,[8],4.26
same,PBM binding z-score,[9],1.09
same,PBM binding z-score,[10],3.11
CATACTGGGCCATTCAGAGGTCATTGATCATATG,PBM binding z-score,[1],3.03
same,PBM binding z-score,[2],4.44
same,PBM binding z-score,[3],6.31
same,PBM binding z-score,[4],3.86
same,PBM binding z-score,[5],0.861
same,PBM binding z-score,[6],3.77
same,PBM binding z-score,[7],2.37
same,PBM binding z-score,[8],3.13
same,PBM binding z-score,[9],1.18
same,PBM binding z-score,[10],2.26
GCTGCTAGGTCAGGTTGGTCAGTTAACGGGTACG,PBM binding z-score,[1],1.25
same,PBM binding z-score,[2],0.792
same,PBM binding z-score,[3],0.267
same,PBM binding z-score,[4],0.719
same,PBM binding z-score,[5],0.0842
same,PBM binding z-score,[6],1.6
same,PBM binding z-score,[7],0.425
same,PBM binding z-score,[8],0.836
same,PBM binding z-score,[9],-0.54
same,PBM binding z-score,[10],-0.0172
ACTATTAGTTGAATTAGGGCAACCGATACGACGC,PBM binding z-score,[1],0.466
same,PBM binding z-score,[2],-0.0406
same,PBM binding z-score,[3],0.224
same,PBM binding z-score,[4],-0.00259
same,PBM binding z-score,[5],0.376
same,PBM binding z-score,[6],1.19
same,PBM binding z-score,[7],1.47
same,PBM binding z-score,[8],1.12
same,PBM binding z-score,[9],0.71
same,PBM binding z-score,[10],1.04
CATACAGGTTCAGCTAGGCCAGAGTAGGGACGGC,PBM binding z-score,[1],0.788
same,PBM binding z-score,[2],1.03
same,PBM binding z-score,[3],-0.0766
same,PBM binding z-score,[4],0.293
same,PBM binding z-score,[5],-0.03
same,PBM binding z-score,[6],1.21
same,PBM binding z-score,[7],0.629
same,PBM binding z-score,[8],0.338
same,PBM binding z-score,[9],-0.155
same,PBM binding z-score,[10],0.0738
ACTTACGGGTCAACGAGGTTATAGCTCGCGTATA,PBM binding z-score,[1],7.28
same,PBM binding z-score,[2],5.05
same,PBM binding z-score,[3],0.77
same,PBM binding z-score,[4],4.4
same,PBM binding z-score,[5],0.524
same,PBM binding z-score,[6],5.72
same,PBM binding z-score,[7],5.51
same,PBM binding z-score,[8],5.57
same,PBM binding z-score,[9],2.36
same,PBM binding z-score,[10],4.17
TTACCAAGGTGTGCTGAGGTCGTTGATCCAACTC,PBM binding z-score,[1],0.714
same,PBM binding z-score,[2],0.293
same,PBM binding z-score,[3],-0.284
same,PBM binding z-score,[4],0.587
same,PBM binding z-score,[5],-0.354
same,PBM binding z-score,[6],0.88
same,PBM binding z-score,[7],-0.381
same,PBM binding z-score,[8],0.606
same,PBM binding z-score,[9],-0.307
same,PBM binding z-score,[10],0.00377
GCTAGCTGGTCAGTAAAAGGTCACACACCGGTCG,PBM binding z-score,[1],3.2
same,PBM binding z-score,[2],4.47
same,PBM binding z-score,[3],4.35
same,PBM binding z-score,[4],3.88
same,PBM binding z-score,[5],0.195
same,PBM binding z-score,[6],4.21
same,PBM binding z-score,[7],2.43
same,PBM binding z-score,[8],4.13
same,PBM binding z-score,[9],1.46
same,PBM binding z-score,[10],3.75
GCTGCTAGGTCAGGTTGGTCAGCCAACGGGTACG,PBM binding z-score,[1],1.12
same,PBM binding z-score,[2],0.345
same,PBM binding z-score,[3],-0.418
same,PBM binding z-score,[4],0.336
same,PBM binding z-score,[5],-0.341
same,PBM binding z-score,[6],1.36
same,PBM binding z-score,[7],0.298
same,PBM binding z-score,[8],1.1
same,PBM binding z-score,[9],-0.412
same,PBM binding z-score,[10],0.115
TCGAATAGGTTAGGGGCATTCAGAATGGCGTCGA,PBM binding z-score,[1],0.35
same,PBM binding z-score,[2],0.807
same,PBM binding z-score,[3],-0.0676
same,PBM binding z-score,[4],1.26
same,PBM binding z-score,[5],0.0688
same,PBM binding z-score,[6],1.49
same,PBM binding z-score,[7],0.443
same,PBM binding z-score,[8],2.13
same,PBM binding z-score,[9],2.93
same,PBM binding z-score,[10],2.56
CCTAGTTGGTCAGGAGGTCTCACACCGGATATGA,PBM binding z-score,[1],0.237
same,PBM binding z-score,[2],0.219
same,PBM binding z-score,[3],0.125
same,PBM binding z-score,[4],-0.00774
same,PBM binding z-score,[5],-0.246
same,PBM binding z-score,[6],0.135
same,PBM binding z-score,[7],0.469
same,PBM binding z-score,[8],0.772
same,PBM binding z-score,[9],-0.0549
same,PBM binding z-score,[10],0.338
CGTCCAAGGTCAAAGGTCAGTGATGAGATGACGG,PBM binding z-score,[1],8.34
same,PBM binding z-score,[2],6.88
same,PBM binding z-score,[3],3.97
same,PBM binding z-score,[4],6.55
same,PBM binding z-score,[5],2.01
same,PBM binding z-score,[6],7.15
same,PBM binding z-score,[7],10.7
same,PBM binding z-score,[8],8.75
same,PBM binding z-score,[9],8.43
same,PBM binding z-score,[10],9.31
TCTATTAGTTGATTAGGGCAACCCAAACAGCGGA,PBM binding z-score,[1],0.851
same,PBM binding z-score,[2],0.543
same,PBM binding z-score,[3],0.334
same,PBM binding z-score,[4],0.826
same,PBM binding z-score,[5],0.771
same,PBM binding z-score,[6],1.09
same,PBM binding z-score,[7],0.509
same,PBM binding z-score,[8],1.97
same,PBM binding z-score,[9],3.86
same,PBM binding z-score,[10],2.89
CCTAGGAGGCCAGGGTCACTCAAGCATTTCGCTT,PBM binding z-score,[1],1.76
same,PBM binding z-score,[2],1.21
same,PBM binding z-score,[3],-0.383
same,PBM binding z-score,[4],1.7
same,PBM binding z-score,[5],-1.15
same,PBM binding z-score,[6],3
same,PBM binding z-score,[7],0.95
same,PBM binding z-score,[8],1.71
same,PBM binding z-score,[9],-0.259
same,PBM binding z-score,[10],0.653
TCTGCTAGGTCAACGATGGTCAGATAATCTGCTA,PBM binding z-score,[1],3.65
same,PBM binding z-score,[2],2.85
same,PBM binding z-score,[3],0.0239
same,PBM binding z-score,[4],1.94
same,PBM binding z-score,[5],0.0958
same,PBM binding z-score,[6],3.3
same,PBM binding z-score,[7],2.82
same,PBM binding z-score,[8],3.22
same,PBM binding z-score,[9],2.1
same,PBM binding z-score,[10],2.55
